Experimental data reported in the supplement of paper PMC10849652.
Of roughly 7,900 targets only a part is listed; those with a hit were picked by preference. About 0.6% of all pairs of compound and target were hits. A number with no mark means an inactive call.

Compound: CC[C@@H]1C(=O)N(C)c2cnc(Nc3ccc(C(=O)NC4CCN(C)CC4)cc3OC)nc2N1C1CCCC1
Assay: log2 fold change, soluble protein after heating vs DMSO (PISA); higher = thermal stabilisation; K562 cells, 10 uM, 30 min; active = over 0.2 and 3.5 SD of the protein, either way, in both replicates (recomputed)
Procedure, shortened: (§1)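 K562 cells at 2×10^6 cells/mL were exposed to 10 μM compound for 30 min, then aliquots were heated for 3 min across 48°C-58°C, pooled, and extracted in PBS containing 0.5% NP-40 at 4°C. The supernatant after 21,000xg for 90 min was taken as soluble protein and measured by TMTpro 16plex LC-MS/MS with channel sums equalised. Thermal stability is reported relative to control samples, with values from duplicates. Fold changes are given on a log2 scale.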

UniProt O95140, sequence (O95140 whole entry, looked up): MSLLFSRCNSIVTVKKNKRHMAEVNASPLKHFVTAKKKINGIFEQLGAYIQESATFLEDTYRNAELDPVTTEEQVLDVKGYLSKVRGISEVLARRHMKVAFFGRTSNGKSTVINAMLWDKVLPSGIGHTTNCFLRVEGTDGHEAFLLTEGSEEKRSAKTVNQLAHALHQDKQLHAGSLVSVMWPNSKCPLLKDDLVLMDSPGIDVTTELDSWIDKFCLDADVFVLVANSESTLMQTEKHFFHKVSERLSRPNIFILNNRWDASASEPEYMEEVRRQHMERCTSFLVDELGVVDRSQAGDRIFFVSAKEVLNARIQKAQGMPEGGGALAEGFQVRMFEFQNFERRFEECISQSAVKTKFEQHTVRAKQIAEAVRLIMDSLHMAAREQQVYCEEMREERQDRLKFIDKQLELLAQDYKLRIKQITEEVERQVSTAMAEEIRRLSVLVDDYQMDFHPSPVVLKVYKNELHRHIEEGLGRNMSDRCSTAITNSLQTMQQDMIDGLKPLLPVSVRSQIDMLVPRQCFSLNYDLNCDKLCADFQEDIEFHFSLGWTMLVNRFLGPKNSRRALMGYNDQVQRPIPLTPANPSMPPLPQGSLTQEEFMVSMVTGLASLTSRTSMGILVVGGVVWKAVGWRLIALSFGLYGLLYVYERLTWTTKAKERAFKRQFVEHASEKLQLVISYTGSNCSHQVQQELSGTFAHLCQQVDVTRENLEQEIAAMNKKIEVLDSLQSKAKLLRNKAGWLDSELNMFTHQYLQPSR
UniProt Q96GA3, sequence (Q96GA3 whole entry, looked up): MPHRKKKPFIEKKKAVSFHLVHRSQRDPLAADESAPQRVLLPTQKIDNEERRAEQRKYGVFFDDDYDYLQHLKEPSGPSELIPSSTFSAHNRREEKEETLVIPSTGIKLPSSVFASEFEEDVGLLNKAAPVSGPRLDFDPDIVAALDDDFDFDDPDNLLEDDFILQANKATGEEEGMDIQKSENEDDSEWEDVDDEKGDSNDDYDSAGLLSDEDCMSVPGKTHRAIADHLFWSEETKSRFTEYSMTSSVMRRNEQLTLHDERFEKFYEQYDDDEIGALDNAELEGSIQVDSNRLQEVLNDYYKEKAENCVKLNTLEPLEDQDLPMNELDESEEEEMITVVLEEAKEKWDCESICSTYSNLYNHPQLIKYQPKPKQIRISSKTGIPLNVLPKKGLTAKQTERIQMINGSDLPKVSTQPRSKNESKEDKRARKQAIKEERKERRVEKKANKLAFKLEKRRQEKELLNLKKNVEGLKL
UniProt Q14624, sequence (Q14624 whole entry, looked up): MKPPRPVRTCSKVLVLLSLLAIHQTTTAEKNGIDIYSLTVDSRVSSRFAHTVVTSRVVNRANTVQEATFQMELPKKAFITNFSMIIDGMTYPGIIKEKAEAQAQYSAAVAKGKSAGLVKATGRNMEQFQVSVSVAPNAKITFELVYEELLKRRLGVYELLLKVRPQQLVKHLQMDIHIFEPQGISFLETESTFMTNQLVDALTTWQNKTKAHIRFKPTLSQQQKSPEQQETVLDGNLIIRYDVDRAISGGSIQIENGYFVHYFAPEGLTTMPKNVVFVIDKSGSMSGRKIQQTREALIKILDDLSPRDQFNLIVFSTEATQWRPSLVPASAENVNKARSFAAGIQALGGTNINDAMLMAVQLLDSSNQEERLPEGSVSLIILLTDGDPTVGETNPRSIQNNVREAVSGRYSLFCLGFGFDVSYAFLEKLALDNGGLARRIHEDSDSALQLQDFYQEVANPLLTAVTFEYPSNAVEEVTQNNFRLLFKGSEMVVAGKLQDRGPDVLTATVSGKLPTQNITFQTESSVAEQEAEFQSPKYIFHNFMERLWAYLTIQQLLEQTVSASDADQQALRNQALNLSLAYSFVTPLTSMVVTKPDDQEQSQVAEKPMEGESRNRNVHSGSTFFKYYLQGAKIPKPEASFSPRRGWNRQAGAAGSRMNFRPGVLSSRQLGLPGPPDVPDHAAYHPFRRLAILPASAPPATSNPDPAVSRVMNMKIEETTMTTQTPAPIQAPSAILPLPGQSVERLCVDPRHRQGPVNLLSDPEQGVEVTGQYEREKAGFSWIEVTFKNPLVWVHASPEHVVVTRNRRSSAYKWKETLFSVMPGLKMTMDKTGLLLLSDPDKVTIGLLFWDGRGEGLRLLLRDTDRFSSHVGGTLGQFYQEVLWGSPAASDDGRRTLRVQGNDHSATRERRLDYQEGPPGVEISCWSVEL
UniProt Q03252, sequence (Q03252 whole entry, looked up): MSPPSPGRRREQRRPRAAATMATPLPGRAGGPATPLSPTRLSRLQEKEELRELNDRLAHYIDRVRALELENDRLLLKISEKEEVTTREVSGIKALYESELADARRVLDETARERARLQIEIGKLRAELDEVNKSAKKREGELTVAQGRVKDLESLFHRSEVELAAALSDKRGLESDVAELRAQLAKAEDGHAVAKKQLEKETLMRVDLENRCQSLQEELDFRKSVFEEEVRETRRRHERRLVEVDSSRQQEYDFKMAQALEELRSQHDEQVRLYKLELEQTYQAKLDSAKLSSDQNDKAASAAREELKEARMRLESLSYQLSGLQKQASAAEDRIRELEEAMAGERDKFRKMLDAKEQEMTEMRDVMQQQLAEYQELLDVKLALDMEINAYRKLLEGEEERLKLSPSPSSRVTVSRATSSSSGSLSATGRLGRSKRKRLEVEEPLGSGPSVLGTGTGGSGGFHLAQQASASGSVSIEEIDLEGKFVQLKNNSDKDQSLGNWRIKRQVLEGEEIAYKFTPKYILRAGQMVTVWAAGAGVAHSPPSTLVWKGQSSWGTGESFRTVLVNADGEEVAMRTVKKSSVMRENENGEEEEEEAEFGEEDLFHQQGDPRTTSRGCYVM
UniProt Q96A72, sequence (Q96A72 whole entry, looked up): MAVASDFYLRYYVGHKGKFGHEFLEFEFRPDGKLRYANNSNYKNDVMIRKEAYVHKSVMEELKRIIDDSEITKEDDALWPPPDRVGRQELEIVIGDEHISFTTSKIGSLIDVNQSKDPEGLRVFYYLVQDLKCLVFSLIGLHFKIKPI
UniProt P49006, sequence (P49006 whole entry, looked up): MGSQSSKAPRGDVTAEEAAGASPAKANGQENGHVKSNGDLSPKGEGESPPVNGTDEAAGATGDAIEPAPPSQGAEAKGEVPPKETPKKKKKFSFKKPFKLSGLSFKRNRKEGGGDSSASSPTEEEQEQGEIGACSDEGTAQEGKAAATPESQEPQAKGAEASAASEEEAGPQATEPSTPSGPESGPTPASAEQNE
UniProt Q13418, sequence (Q13418 whole entry, looked up): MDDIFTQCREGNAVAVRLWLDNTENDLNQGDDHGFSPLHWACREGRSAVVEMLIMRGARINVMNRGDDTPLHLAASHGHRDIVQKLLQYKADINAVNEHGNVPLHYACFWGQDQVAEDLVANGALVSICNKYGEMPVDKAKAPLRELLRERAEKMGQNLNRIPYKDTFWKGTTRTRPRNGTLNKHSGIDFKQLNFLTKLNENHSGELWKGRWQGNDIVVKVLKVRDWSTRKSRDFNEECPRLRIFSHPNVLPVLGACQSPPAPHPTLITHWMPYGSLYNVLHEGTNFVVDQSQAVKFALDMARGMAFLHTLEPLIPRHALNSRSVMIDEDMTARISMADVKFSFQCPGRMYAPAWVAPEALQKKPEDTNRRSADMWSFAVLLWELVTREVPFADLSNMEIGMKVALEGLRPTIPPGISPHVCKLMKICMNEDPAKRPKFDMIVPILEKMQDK
UniProt Q7L2J0, sequence (Q7L2J0 whole entry, looked up): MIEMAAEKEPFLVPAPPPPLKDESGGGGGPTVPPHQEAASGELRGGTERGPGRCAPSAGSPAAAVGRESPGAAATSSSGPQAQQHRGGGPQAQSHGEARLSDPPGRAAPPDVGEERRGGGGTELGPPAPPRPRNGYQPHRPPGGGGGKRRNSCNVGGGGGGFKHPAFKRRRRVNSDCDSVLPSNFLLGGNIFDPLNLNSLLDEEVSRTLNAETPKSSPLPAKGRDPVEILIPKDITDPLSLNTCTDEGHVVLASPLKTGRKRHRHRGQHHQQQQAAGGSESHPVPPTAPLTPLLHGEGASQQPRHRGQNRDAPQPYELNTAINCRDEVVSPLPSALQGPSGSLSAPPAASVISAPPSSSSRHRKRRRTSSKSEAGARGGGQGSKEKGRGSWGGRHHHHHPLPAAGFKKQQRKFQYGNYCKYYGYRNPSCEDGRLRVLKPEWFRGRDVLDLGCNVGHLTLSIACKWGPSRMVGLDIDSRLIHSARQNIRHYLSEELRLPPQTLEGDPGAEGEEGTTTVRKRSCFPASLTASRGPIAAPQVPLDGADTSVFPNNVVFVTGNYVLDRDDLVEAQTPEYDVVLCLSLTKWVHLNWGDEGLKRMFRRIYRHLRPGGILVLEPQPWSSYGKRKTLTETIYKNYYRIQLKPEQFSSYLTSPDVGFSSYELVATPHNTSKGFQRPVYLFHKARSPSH
UniProt Q96AQ8, sequence (Q96AQ8 whole entry, looked up): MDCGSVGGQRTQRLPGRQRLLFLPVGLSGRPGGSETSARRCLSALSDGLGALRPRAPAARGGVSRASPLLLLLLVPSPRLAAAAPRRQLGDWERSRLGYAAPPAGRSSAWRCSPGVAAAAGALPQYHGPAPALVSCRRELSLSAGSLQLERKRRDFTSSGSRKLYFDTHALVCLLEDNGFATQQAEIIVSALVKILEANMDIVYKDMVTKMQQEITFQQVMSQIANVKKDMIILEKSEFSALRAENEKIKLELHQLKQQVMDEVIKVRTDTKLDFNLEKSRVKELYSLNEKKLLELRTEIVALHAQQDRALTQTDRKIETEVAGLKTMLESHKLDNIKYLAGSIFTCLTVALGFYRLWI
UniProt Q8NC54, sequence (Q8NC54 whole entry, looked up): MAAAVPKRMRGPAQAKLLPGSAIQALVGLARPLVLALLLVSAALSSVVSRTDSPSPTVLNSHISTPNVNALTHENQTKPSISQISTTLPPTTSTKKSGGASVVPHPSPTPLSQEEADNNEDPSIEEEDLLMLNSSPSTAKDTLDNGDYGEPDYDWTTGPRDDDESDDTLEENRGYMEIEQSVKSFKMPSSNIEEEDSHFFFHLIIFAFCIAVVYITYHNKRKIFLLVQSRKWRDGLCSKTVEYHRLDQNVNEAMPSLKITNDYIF

Row | Target | log2 fold change
1 | KDM3B (UniProt Q7LBC6) | -0.164
2 | MAP2K7 isoform 4 (UniProt O14733) | -0.026
3 | MIEF1 (UniProt L0R8F8) | -0.028
4 | MARCKSL1 (UniProt P49006) | -0.055
5 | MEPCE (UniProt Q7L2J0) | -0.07
6 | MCUR1 (UniProt Q96AQ8) | 0.022
7 | MED1 (UniProt Q15648) | 0.073
8 | LNPEP (UniProt Q9UIQ6) | 0.004
9 | IPO7 (UniProt O95373) | -0.248 (active)
10 | LMNB1 (UniProt P20700) | -0.045
11 | MAGEC2 (UniProt Q9UBF1) | -0.017
12 | KDELR2 (UniProt P33947) | 0.033
13 | INTS7 (UniProt Q9NVH2) | 0.035
14 | LMBRD2 (UniProt Q68DH5) | -0.063
15 | INPP5B (UniProt P32019) | 0.021
16 | IRF2BPL (UniProt Q9H1B7) | 0.01
17 | KIF3A (UniProt Q9Y496) | 0.036
18 | LNPK (UniProt Q9C0E8) | 0.02
19 | LEO1 (UniProt Q8WVC0) | -0.021
20 | MCU (UniProt Q8NE86) | -0.147

Row | Target | log2 fold change
21 | MAP1LC3B2 (UniProt A6NCE7) | -0.074
22 | MAST4 (UniProt O15021) | -0.059
23 | ILK (UniProt Q13418) | 0.033
24 | LARP7 isoform 3 (UniProt Q4G0J3) | -0.047
25 | LDAH isoform 2 (UniProt Q9H6V9) | -0.062
26 | MFN2 (UniProt O95140) | -0.1
27 | MAGOHB (UniProt Q96A72) | -0.046
28 | LMNB2 (UniProt Q03252) | 0.027
29 | LTV1 (UniProt Q96GA3) | 0.09
30 | KLHL18 (UniProt O94889) | 0.075
31 | MFSD5 isoform 2 (UniProt Q6N075) | 0.052
32 | MEAK7 (UniProt Q6P9B6) | -0.084
33 | MCCC2 (UniProt Q9HCC0) | 0.003
34 | ITIH4 (UniProt Q14624) | -0.18
35 | KNTC1 (UniProt P50748) | -0.255
36 | MFGE8 (UniProt Q08431) | 0.061
37 | KCT2 (UniProt Q8NC54) | -0.312
38 | MAPK9 (UniProt P45984) | -0.055
39 | LSS (UniProt P48449) | 0.024

Compound: CC[C@@H]1C(=O)N(C)c2cnc(Nc3ccc(C(=O)N[C@H]4CC[C@H](N5CCN(CC6CC6)CC5)CC4)cc3OC)nc2N1C(C)C [volasertib]
Assay: as above
Procedure, shortened: as §1

Row | Target | log2 fold change
40 | KDM3B (UniProt Q7LBC6) | -0.349 (active)
41 | MAP2K7 isoform 4 (UniProt O14733) | -0.005
42 | MIEF1 (UniProt L0R8F8) | -0.076
43 | MARCKSL1 (UniProt P49006) | 0.038
44 | MEPCE (UniProt Q7L2J0) | -0.209
45 | MCUR1 (UniProt Q96AQ8) | 0.137
46 | MED1 (UniProt Q15648) | 0.077
47 | LNPEP (UniProt Q9UIQ6) | -0.182
48 | IPO7 (UniProt O95373) | -0.542 (active)
49 | LMNB1 (UniProt P20700) | -0.308 (active)
50 | MAGEC2 (UniProt Q9UBF1) | -0.146
51 | KDELR2 (UniProt P33947) | -0.18
52 | INTS7 (UniProt Q9NVH2) | -0.313
53 | LMBRD2 (UniProt Q68DH5) | -0.042
54 | INPP5B (UniProt P32019) | -0.04
55 | IRF2BPL (UniProt Q9H1B7) | -0.043
56 | KIF3A (UniProt Q9Y496) | -0.039
57 | LNPK (UniProt Q9C0E8) | 0.024
58 | LEO1 (UniProt Q8WVC0) | -0.402 (active)
59 | MCU (UniProt Q8NE86) | -0.249 (active)

Row | Target | log2 fold change
60 | MAP1LC3B2 (UniProt A6NCE7) | -0.072
61 | MAST4 (UniProt O15021) | -0.22
62 | ILK (UniProt Q13418) | 0.064
63 | LARP7 isoform 3 (UniProt Q4G0J3) | -0.155
64 | LDAH isoform 2 (UniProt Q9H6V9) | -0.374 (active)
65 | MFN2 (UniProt O95140) | -0.23
66 | MAGOHB (UniProt Q96A72) | -0.096
67 | LMNB2 (UniProt Q03252) | -0.077
68 | LTV1 (UniProt Q96GA3) | 0.004
69 | KLHL18 (UniProt O94889) | -0.178
70 | MFSD5 isoform 2 (UniProt Q6N075) | 0.111
71 | MEAK7 (UniProt Q6P9B6) | -0.473 (active)
72 | MCCC2 (UniProt Q9HCC0) | 0.038
73 | ITIH4 (UniProt Q14624) | -0.311
74 | KNTC1 (UniProt P50748) | -0.504 (active)
75 | MFGE8 (UniProt Q08431) | 0.362
76 | KCT2 (UniProt Q8NC54) | -0.076
77 | MAPK9 (UniProt P45984) | -0.087
78 | LSS (UniProt P48449) | 0.719 (active)
